Results on 40 compounds are retold here after PubChem BioAssay (Tox21).

Values joined by “and” are separate entries in the source; they are usually repeats but may differ in a detail not shown here. Identical values can stand only once. A structure can be active in one record and inactive in another. Active and inactive are the calls of the source. A call without a number means that no potency is given here. The call rests on the fitted dose curve.
Potency means the concentration at half of the fitted maximal effect.

Sequence of Estrogen receptor (Homo sapiens) (P03372 whole entry, looked up): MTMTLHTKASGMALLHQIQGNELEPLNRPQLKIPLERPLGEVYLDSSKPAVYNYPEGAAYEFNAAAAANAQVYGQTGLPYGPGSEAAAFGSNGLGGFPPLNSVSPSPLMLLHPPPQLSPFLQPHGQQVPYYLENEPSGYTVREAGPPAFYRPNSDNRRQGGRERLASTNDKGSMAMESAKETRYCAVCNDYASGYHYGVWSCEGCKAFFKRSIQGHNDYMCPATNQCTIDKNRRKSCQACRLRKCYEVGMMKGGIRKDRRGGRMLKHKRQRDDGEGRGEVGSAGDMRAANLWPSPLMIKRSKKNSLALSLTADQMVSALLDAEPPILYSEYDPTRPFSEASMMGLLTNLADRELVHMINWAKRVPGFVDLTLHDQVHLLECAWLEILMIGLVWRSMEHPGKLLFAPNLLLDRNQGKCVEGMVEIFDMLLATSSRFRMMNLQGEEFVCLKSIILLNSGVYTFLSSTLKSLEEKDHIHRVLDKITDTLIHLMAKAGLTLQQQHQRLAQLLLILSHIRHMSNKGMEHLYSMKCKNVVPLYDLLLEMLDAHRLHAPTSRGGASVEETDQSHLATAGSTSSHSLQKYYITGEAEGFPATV

This assay has as its target Estrogen receptor (Homo sapiens) (UniProt P03372). Put plainly: qHTS assay to identify small molecule agonists of the estrogen receptor alpha (ER-alpha) signaling pathway in the presence of an antagonist (AID 1259383). Further: nearly all actives have a fitted effect of over 15% in size. The following applies: VM7Luc4E2 cells, ERE-luciferase, +ICI-182,780, 22 h; series mostly up to 92.4 µM. An excerpt: National Center for Advancing Translational Sciences [NCATS] NIH Chemical Genomics Center [NCGC] U.S. Environmental Protection Agency [EPA] National Institutes of Environmental Health Sciences [NIEHS] National Toxicology Program [NTP] Assay overview: Estrogen receptor (ER), a member of nuclear hormone receptor plays an important role in development, metabolic homeostasis and reproduction. Two subtypes of ER, ER-alpha and ER-beta, have similar expression patterns with some uniqueness in both types. Endocrine disrupting chemicals (EDCs) and their interactions with steroid hormone receptors like ER causes disruption of normal endocrine function. Therefore, it is important to understand the effect of environmental chemicals in ER signaling pathway. For identifying ER agonists, VM7Luc4E2 cell line has been used in the current assay. VM7Luc4E2 cell line (provided by Denison MS, University of California) endogenously expresses full-length ER-alpha and is stably transfected with a plasmid containing four estrogen responsive elements (ERE) upstream of a luciferase reporter gene. This current screening for measuring luciferase reporter gene activity using VM7Luc4E2 cells against Tox21 10K library collection is a confirmation study on agonist mode screening in presence of ER-antagonist (ICI-182,780) at 10.0nM final concentration.
Assay Protocol Summary: VM7Luc4E2 cells were cultured in phenol red free assay medium containing 10% charcoal stripped FBS for 5 days prior to the assay. The cells were dispensed at 4,000 cells in 4uL of assay medium per well into white wall/solid-bottom 1536-well plates (Corning Life Sciences, Corning, NY) using a Multidrop Combi (Thermo Fisher Scientific Inc., Waltham, MA) dispenser. After the assay plates were incubated at 37C and 5% CO2 for 24hr, 1uL of 10.0nM (final concentration) ICI-182,780 or assay buffer was added using two separate tips of Flying Reagent Dispenser (FRD, Aurora Discovery, San Diego, CA). Then 23nL of compounds dissolved in DMSO at 15 concentrations and positive controls or DMSO only was transferred to the assay plates by a Pintool station (Wako, San Diego, CA). The assay plates were incubated at 37C and 5% CO2 for 22hr. For luciferase read, 4uL/well ONE-Glo reagent (Promega Corporation, Madison, WI) was added to each well using FRD and after 30min incubation at room temperature, luminescence signal was measured on ViewLux plate reader (PerkinElmer, Shelton, CT).
In general terms: In qHTS, concentration-response curves come from the screen itself.
Regarding `CCCCCC(=O)O`, the Potency result is “inactive”.
Consider `CCCCCCCCCCCCCCCCO`, for which the Potency result is “inactive”.
With `O=C(OCC1CCC2OC2C1)C1CCC2OC2C1` (stereo not given), the Potency entry was “inactive”.
Consider `O=S(=O)(O)c1ccc(N=Nc2c(O)ccc3cc(S(=O)(=O)O)ccc23)cc1`, for which the Potency result was “inactive”.
On to `CC1(C)NC(=O)NC1=O`, for which the Potency result is “inactive”.
Consider `OCc1ccccc1`, for which the Potency entry is “inactive”.
With `CCOCC(=O)O`, the Potency entry was “inactive”.
With `CCO[Si](CCC#N)(OCC)OCC`, the Potency entry was “inactive”.
Consider `CC(=O)CCC=C(C)C`, for which the Potency entry is “inactive”.
`Cc1ccc([N+](=O)[O-])cc1S(=O)(=O)O`: the Potency result is “inactive”.
In the case of `CN(C)c1ccc(O)c2c1C[C@H]1C[C@H]3[C@H](N(C)C)C(=O)C(C(N)=O)=C(O)[C@@]3(O)C(=O)C1=C2O`, the Potency entry was “inactive and 2.66 µM (active)”.
As for `CC(CCO)CC(C)(C)C` (stereo not given), the Potency result is “inactive”.
As for `O=C(O)c1ccc(C(=O)O)c(C(=O)O)c1`, the Potency result is “inactive”.
Take `O=C1CCCC1`: the Potency entry was “inactive”.
`CC(=O)CC(C)(C)O`: the Potency entry is “inactive”.
Take `CCOC(=O)n1ccn(C)c1=S`: the Potency entry was “inactive”.
In the case of `c1ccc2c(c1)Cc1ccccc1-2` it was “inactive”; in that of `CCCCCCCCCCO`, “inactive”.
The same measure for `CC1(C)S[C@@H]2[C@H](NC(=O)COc3ccccc3)C(=O)N2[C@H]1C(=O)O`: “inactive”; for `CC(C)CC(C)O` (stereo not given): “inactive”.
As for `C=CC(C)CCCC(C)(C)O` (stereo not given), the Potency entry is “inactive”.
Take `CCc1ccccc1CC`: the Potency result is “inactive”.
Regarding `O=C(O)c1ccc(S(=O)(=O)N(Cl)Cl)cc1`, the Potency entry was “inactive”.
Take `CCCCCCCCCCCC(=O)OC`: the Potency result is “inactive”.
With `CCNc1cccc(C)c1`, the Potency result was “inactive”.
For `COc1ccc(C)cc1N`, the Potency result is “inactive”.
In the case of `CCCCOC(=O)c1ccc(N)cc1`, the Potency result is “inactive”.
The same measure for `Nc1ccc(Cl)c(N)c1`: “inactive”.
In the case of `OC1C(O)C(O)C(O)C(O)C1O` (stereo not given), the Potency entry is “inactive”.
`COc1ccc(N)c(C)c1`: the Potency entry was “inactive”.
In the case of `CC1(C)CC(N)CC(C)(CN)C1` (stereo not given) it was 13.9 µM (active) and inactive.
In the case of `CCCCCCCC=O` it was “inactive”; in that of `CC(C)(Oc1ccc(CCNC(=O)c2ccc(Cl)cc2)cc1)C(=O)O`, “inactive”; in that of `CC(C)c1cccc(C(C)C)c1`, “inactive”.
In the case of `Brc1ccc(Br)c(Br)c1` it was “inactive”.
On to `CC(=O)OCCOC(C)=O`, for which the Potency entry is “inactive”.
For the compound `CC(C)OP(=O)(CP(=O)(OC(C)C)OC(C)C)OC(C)C`, the Potency entry is “inactive”.
As for `Cc1ccc2ncccc2c1`, the Potency result was “inactive”.
Take `CC(=O)OCc1ccccc1`: the Potency was 139 nM (active) and inactive.
With `O=C(O)Cn1c(=O)n(Cc2ccc(Br)cc2F)c(=O)c2ccc(Cl)cc21`, the Potency result was “inactive”.
